PubChem BioAssay AID1662 (Broad Institute, 2009)
In all, about 300,000 compounds went through this assay and about 4,000 (1.3%) were called active. The sample holds actives, similar compounds and a random draw of the others, so the mix is not that of the screen. A number with no mark means an inactive call.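 How the source made its calls: active means mean replicate score, as percent of positive control median, at least 50; inconclusive means mean below 50 but one replicate at or above 50; inactive means mean and every replicate below 50.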

Test: kanamycin survival loss of SKKanGAS strain – BacTiter-Glo luminescence, streptokinase expression inhibitor project, primary screen (AID 1662);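 further: strain carries kanamycin resistance gene driven by streptokinase promoter and grows in 40 µg/ml kanamycin; loss of luminescence reflects streptokinase promoter inhibition or plain growth inhibition; 0% = median of DMSO wells and 100% = positive control at its reference dose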
Conditions: S. pyogenes SKKanGAS, kanamycin growth, 6 h, at 7.5 µM, stronger effect = higher value

SMILES	inhibition
CCOC(=O)C1=C(C)N=C2c3ccccc3C(=O)C2C1c1ccc(Br)cc1 (configuration not stated)	38.8%
CCn1ccnc1CNC(=O)CC1C(=O)NCCN1CCCc1ccccc1 (configuration not stated)	-0.266%
CC(C)(C)c1ccc(C(=O)NCCn2c(N)c(C#N)c3nc4ccccc4nc32)cc1	8.82%
O=[N+]([O-])c1ccc(O)c(/C=N/Nc2ccccc2[N+](=O)[O-])c1	17.8%
O=C(COC(=O)c1cccc(Br)c1)Nc1cccc2c1C(=O)c1ccccc1C2=O	-1.24%
N#Cc1c(-c2ccccc2)nc(SCc2ccc([N+](=O)[O-])cc2)[nH]c1=O	15.1%
CC1=C2C(=O)OC(c3ccoc3)C2(C)CCC1 (configuration not stated)	-13.7%
Cc1nn(C)c(C)c1S(=O)(=O)N1CCC(CO)(Cc2ccc(Cl)cc2)CC1	-2.57%
O=C(O)CC(Cn1cnnn1)c1ccccc1 (configuration not stated)	-1.95%
COC(=O)c1cc(CNC(=O)CC(C)c2ccccc2)ccc1OC (configuration not stated)	-1.27%
CCOCCCNc1nc(-c2ccccc2)nc2ccccc12	-2.19%
O=C(CN1C(=O)/C(=C/c2ccccc2F)Sc2ccccc21)NCc1cccnc1	-8.35%
O=C(Nc1ccc(-c2csc(Nc3cccc(C(F)(F)F)c3)n2)cc1)c1cccc(C(F)(F)F)c1	98.6% (active)
COc1ccc(S(=O)(=O)N2CCCCC2)cc1NC(=O)c1cc([N+](=O)[O-])ccc1N1CCOCC1	12.2%
CC1CN(S(=O)(=O)c2cccc(C(F)(F)F)c2)CN1C(=O)N1CCOCC1 (configuration not stated)	0.316%
CC1CCCCN1S(=O)(=O)CCNC(=O)c1ccccc1 (configuration not stated)	-1.35%
CCOC(=O)c1nnn(CC(=O)Nc2cccc(F)c2)c1C(=O)OCC	-0.0535%
CSCc1nnc(NC(=O)c2ccc(S(=O)(=O)N3CCCCC3C)cc2)o1 (configuration not stated)	39.4%
NC(=O)c1nsc(C(=O)N(CC(=O)NCc2ccc(F)cc2)Cc2ccco2)c1N	0.443%
CC(C)(C)c1cc2cccnc2n1Cc1cccc(F)c1	-3.63%
O=C(/C=C/c1ccc([N+](=O)[O-])o1)NNC(=O)c1ccc(F)cc1	52.7% (active)
COc1cccc(N2CC(NS(=O)(=O)c3ccc(Cl)cc3)CC2=O)c1 (configuration not stated)	3.83%
CN(c1cccc(NC(=O)Nc2ccc(Cl)cc2)c1)S(C)(=O)=O	-13.9%
C=CC1=C(C(=O)O)N2C(=O)[C@@H](NC(=O)/C(=N/OCC(=O)O)c3csc(N)n3)[C@H]2SC1	109% (active)

SMILES	inhibition
Cc1cc(C)c2c(=O)[nH]c(SCC(=O)Nc3ccc(Br)cc3)nc2n1	30%
CCN(CC)c1ccc(S(=O)(=O)N2CCCCC2)cc1NC(=O)C1=COCCO1	-12%
N#Cc1ccc(Oc2cc(C(F)(F)F)nc(-c3ccccn3)n2)cc1	-2.81%
Cc1cc(OC(C)C(=O)NC2CC(C)(C)NC(C)(C)C2)c2c(C)cc(=O)oc2c1 (configuration not stated)	2.79%
Cc1ccc(-c2nc3ccccc3[nH]2)cc1NC(=O)c1sc2ccccc2c1Cl	4.45%
CCCN(CC(=O)Nc1ccccc1OC)C(=O)CCC(=O)c1ccc(F)cc1	-6.42%
Cc1ccc(C2CCN(C(=S)Nc3cccc(Cl)c3)C2)cc1 (configuration not stated)	14.8%
Nc1nonc1-n1nnc(C(=O)N/N=C/c2cc(Br)ccc2O)c1CSC1=NCCS1	107% (active)
CC1(C)S[C@@H]2[C@H](N=CN3CCCCCC3)C(=O)N2[C@H]1C(=O)O	-7.68%
COc1ccc(-c2cn[nH]c2-c2ccc(OC)cc2)cc1	75.3% (active)
COc1ccc(/C=N/NC(=O)C2CC2)c(OC)c1OC	14.5%
Cc1ccc(-c2nn(-c3ccccc3)cc2/C=C2\SC(=S)N(CCCCCC(=O)O)C2=O)o1	103% (active)
Cc1ccc(NC(=O)c2nc[nH]c2C(=O)N[C@@H](CCCCNC(=O)OC(C)(C)C)C(=O)OC(C)(C)C)cc1	76.8% (active)
Cc1nnc(SCC(=O)Nn2cnnc2)s1	4.69%
Cn1ccc(NC(=O)Nc2ccc(Cl)cc2)n1	-3.73%
Cc1ccc(CNC(=O)CCN2C(=O)[C@@H]3Cc4ccccc4CN3C2=O)cc1	4.22%
Cc1ccc(CSc2nc(-c3ccccc3)c(C#N)c(=O)[nH]2)cc1	43.6%
CCOC(=O)N/N=C/c1cn(Cc2ccccc2Cl)c2ccccc12	6.39%
COc1cccc2sc(NNC(=O)c3nc4ccccc4s3)nc12	92.6% (active)
CC(=O)N[C@H]1[C@H]([C@H](O)[C@H](O)CO)OC(C(=O)O)=C[C@@H]1O	-0.96%
Cn1nc(-c2ccccc2)c(CO)c1Sc1ccccc1	-5.22%
CCc1ccc2c(c1)C1(NN=C(c3ccccc3)S1)C(=O)N2 (configuration not stated)	96.7% (active)
COCCNC(=S)N(CCc1c(C)[nH]c2ccc(C)cc12)Cc1cccnc1	8.58%
